# Results from ChEMBL document CHEMBL3988442, “University of Dundee, Small-Polar-MMV Screening Library” (2021).
# The whole screen tested about 69,000 compounds, of which about 1,000 (1.4%) showed an effect of 50% or more. Shown is part of a subset that was picked to be rich in strong results.
# Tested on: Leishmania donovani
# Test: Leishmania intramacrophage assay
# Assay type: functional, organism-based
# Parameters: scale not given: in the data most compounds retested in dose-response had high values
structure (smiles),measurement,setting,value
CCOCC(=O)NCCn1ccc(-c2ccccn2)n1,Percent Effect,"30.3 µM, […]",14.51%
CCOc1ccc(Cl)cc1C(C(=O)O)N1CCOCC1 (centres undefined),Percent Effect,"30.3 µM, […]",26.6%
CC(Cn1cncc1-c1cnn(C2CCCCC2)c1)N1CCCCC1.Cl (centres undefined),Percent Effect,"30.3 µM, […]",20.46%
CC(O)CN1CCN(C(=O)CN(C)c2ccc(C#N)cn2)CC1 (centres undefined),Percent Effect,"30.3 µM, […]",-1.14%
Cn1ccnc1CN1CCC2(CC1)CCN(Cc1ccoc1)C2.O=C(O)C(F)(F)F.O=C(O)C(F)(F)F,Percent Effect,"30.3 µM, […]",10.21%
O=C(O)C(F)(F)F.O=C(O)C(F)(F)F.O=C(O)C(F)(F)F.c1coc(CN2CCOC3(COCCN(Cc4ccncc4)C3)C2)c1 (centres undefined),Percent Effect,"30.3 µM, […]",52.19%
Cc1ccc(CN2CCN(Cc3ccncc3)CC2=O)cc1,Percent Effect,"30.3 µM, […]",-11.56%
CS(=O)(=O)N1CCOCC2(CN(Cc3ccco3)CCO2)C1.O=C(O)C(F)(F)F (centres undefined),Percent Effect,"30 µM, 30.03 µM",-12.04%
Cc1ccc(CN2CCOC3(COCCN(Cc4ccncc4)C3)C2)o1.O=C(O)C(F)(F)F.O=C(O)C(F)(F)F.O=C(O)C(F)(F)F (centres undefined),Percent Effect,"30.3 µM, […]",5.942%
O=C(O)C(F)(F)F.O=C(O)C(F)(F)F.c1cncc(-c2ccc3c(c2)CCC32CCN(Cc3ccco3)CC2)c1,Percent Effect,"30.3 µM, […]",59.2%
O=C(O)C(F)(F)F.O=C(O)C(F)(F)F.c1cncc(-c2ccc3c(c2)CCC32CCN(Cc3nccs3)CC2)c1,Percent Effect,"30.3 µM, […]",20.15%
Cc1ccc(CN2CCCC3(CCN(Cc4ccoc4)CC3)C2)cc1.O=C(O)C(F)(F)F.O=C(O)C(F)(F)F,Percent Effect,"30.3 µM, […]",70.84%
CN(C)CC(=O)N1CCC2(CCc3cc(-c4cccnc4)ccc32)CC1.O=C(O)C(F)(F)F.O=C(O)C(F)(F)F,Percent Effect,"30.3 µM, […]",37.66%
Cc1ccc(CN2CCC3(CCN(Cc4ccncc4)CC3)CC2)cc1,Percent Effect,"30.3 µM, […]",75.36%
COCCC(=O)N1CC2(CCN(Cc3ccncc3)CC2)C1,Percent Effect,"30.3 µM, […]",34.97%
COCCN1CC[C@@H]2O[C@@H](COCC(=O)N3CCCC3)CC[C@@H]21.O=C(O)C(F)(F)F,Percent Effect,"30 µM, 30.03 µM",27.81%
CO[C@H]1CO[C@@]2(CCCN(C(=O)N(C)C)C2)C1,Percent Effect,"30.3 µM, […]",25.22%
O=C(NCCCn1nc2ccccn2c1=O)NCCC1CCC1,Percent Effect,"30.3 µM, […]",27.05%
CCNc1cc2c(nn1)CCN(C(=O)c1ccc3cc[nH]c3c1)C2,Percent Effect,"30 µM, 30.03 µM",18.46%
OC[C@@H]1CCCN1c1ccc(-c2nc(COc3ccccc3)no2)cn1,Percent Effect,"30.3 µM, […]",-6.4%
CSCC[C@@H](CO)Nc1ccc(-c2nc(-c3ccccc3F)no2)cn1,Percent Effect,"30.3 µM, […]",-35.38%
CC(C)(CO)Nc1ccc(-c2nc(-c3ccccc3F)no2)cn1,Percent Effect,"30.3 µM, […]",-6.29%
CN(C)CCNc1ccc(-c2nc(COc3ccccc3)no2)cn1,Percent Effect,"30.3 µM, […]",58.19%
COc1cccc(-c2noc(-c3ccc(NCCCO)nc3)n2)c1OC,Percent Effect,"30.3 µM, […]",59.5%
COc1cccc(-c2noc(-c3ccc(NCCCN)nc3)n2)c1OC,Percent Effect,"30.3 µM, […]",10.02%
CN(C)CCNc1ccc(-c2nc(-c3ccccc3F)no2)cn1,Percent Effect,"30.3 µM, […]",51.45%
CNCCNc1ccc(-c2nc(-c3cccc(OC)c3OC)no2)cn1,Percent Effect,"30.3 µM, […]",11.62%
CN(C)CCN(C)c1ccc(-c2nc(COc3ccccc3)no2)cn1,Percent Effect,"30.3 µM, […]",42.47%
Cc1nc(C)n(CC2CCCN(Cc3ccc(C(N)=O)cc3)C2)n1 (centres undefined),Percent Effect,"30 µM, 30.03 µM",-3.523%
Cc1ccc(F)c2c1N(C(=O)c1cn(CC(=O)N(C)C)nn1)CCC2,Percent Effect,"30.3 µM, […]",-28.86%
CCCSCC(=O)NS(=O)(=O)c1ccc2c(c1)OCCO2,Percent Effect,"30 µM, 30.03 µM",12.46%
O=C(O)C(F)(F)F.O=C(O)C(F)(F)F.c1c(CN2CCCC2)nc2n1CCN(C1CCOCC1)C2,Percent Effect,"30.3 µM, […]",25.13%
CC(C)NC(=O)C1(Cc2ccccc2-c2ccccc2)CCCNC1 (centres undefined),Percent Effect,"30.3 µM, […]",40.16%
Cc1ccc(-c2ccccc2CC2(C(=O)NC(C)C)CCCNC2)cc1 (centres undefined),Percent Effect,"30.3 µM, […]",53.92%
CC(C)NC(=O)C1(Cc2ccccc2-c2cncnc2)CCCNC1 (centres undefined),Percent Effect,"30.3 µM, […]",16.97%
CC(C)(C)C(O)CN1CCN(C(=O)c2cccc3ncccc23)CC1 (centres undefined),Percent Effect,"30 µM, 30.03 µM",14.67%
Cc1cc(NCc2cn(C)nc2-c2cccnc2)n(C)n1,Percent Effect,"30.3 µM, […]",-18.07%
O=C1NCCCc2[nH]c(-c3nc(C4CC4)no3)nc21,Percent Effect,"30.3 µM, […]",0.06758%
Nc1ccc(-c2cc(O)cc(CCC3CCCCN3)c2)cn1 (centres undefined),Percent Effect,"30.3 µM, […]",30.15%
Oc1cc(CCC2CCCCN2)cc(-c2ccncc2)c1 (centres undefined),Percent Effect,"30 µM, 30.03 µM",12.39%
Oc1cc(CCC2CCCCN2)cc(-c2cccnc2)c1 (centres undefined),Percent Effect,"30.3 µM, […]",51.21%
CC[C@@H](C)[C@H](NC(=O)NC1CCS(=O)(=O)C1)C(=O)NCc1ccncc1 (some centres undefined),Percent Effect,"30.3 µM, […]",-5.4%
CCNC(=O)CN(CC)S(=O)(=O)c1c(Br)cc2[nH]c(=O)oc2c1Cl,Percent Effect,"30.3 µM, […]",26.48%
CNC(=O)CN(C)S(=O)(=O)c1c(Br)cc2[nH]c(=O)oc2c1Cl,Percent Effect,"30.3 µM, […]",30.57%
COC(=O)C(C)CN(C)S(=O)(=O)c1c(Br)cc2[nH]c(=O)oc2c1Cl (centres undefined),Percent Effect,"30.3 µM, […]",53.15%
COc1cc(OC)c(-c2nc3c([nH]2)c(C2CC2)nn3C)cc1OC,Percent Effect,"30.3 µM, […]",40.91%
CC(C)c1ncncc1C(=O)NCCN1CCOCC1,Percent Effect,"30.3 µM, […]",-51.02%
Cc1ccc(C(=O)Nc2cc(C(C)C)n[nH]2)cn1,Percent Effect,"30 µM, 30.03 µM",-3.681%
Cc1ccc(CC(=O)Nc2cc(C(C)C)n[nH]2)cn1,Percent Effect,30 µM,62.25%
